# In all, about 68,000 sequences were measured (“fluorescence intensity (a.u.)”: median about 9,100, highest 2% from about 16,000 on). The sample holds the highest values, similar sequences and a random draw of the others, so the mix is not that of the screen.
# Target: OsWRKY34 (Oryza sativa, UniProt Q0JBA9 1-250)
# Test: protein-binding microarray (RPBM); PBS, 2% BSA, 51.3 ng/ul salmon testes DNA, 50 uM zinc acetate, 200 nM TF, 25 C, 1 h; high values mean tight binding
# Conditions: protein: recombinant; tags: N-terminal polyhistidine and DsRed monomer fusion (pET32a); label: CyDye5-dUTP incorporated in the synthesized complementary strand; 3' TTTTT single-stranded linker to array surface; dsDNA, one strand shown
# Method in brief: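 Binding signal is defined as the fluorescence intensity of each feature in arbitrary units, read on an Axon 4000B scanner. Transcription factors with N-terminal polyhistidine and DsRed fusions came from E. coli BL21-CodonPlus and were purified on Ni–NTA. They were incubated at 200 nM for 1 h at 25 °C on a custom Agilent array that had been made double-stranded with Cy5-dUTP, with 50 µM zinc acetate present, and the array was washed.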
# Chain of OsWRKY34 (Q0JBA9 entry or part of it): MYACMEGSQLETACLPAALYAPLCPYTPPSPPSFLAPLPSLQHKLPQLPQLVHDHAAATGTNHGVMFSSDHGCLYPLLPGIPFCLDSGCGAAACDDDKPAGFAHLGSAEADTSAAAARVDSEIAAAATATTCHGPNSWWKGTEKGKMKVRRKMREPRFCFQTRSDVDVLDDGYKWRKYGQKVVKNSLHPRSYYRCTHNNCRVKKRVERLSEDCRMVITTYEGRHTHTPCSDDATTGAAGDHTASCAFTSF
row,Sequence,binding signal
1,ACTCCACTTAGGCTGCATTCGTTCTAGATACATTGAGTTACGGAGTCACCTAGTGCAG,9970 fluorescence intensity (a.u.)
2,ATCCGTGTATTATAGCGTTTCGTAGTAGTATTTTTATGTCCGGAGTCACCTAGTGCAG,9280 fluorescence intensity (a.u.)
3,ACTTTGATCATAAAATGAGTTACTCTTACTTTCTTTTATTCGGAGTCACCTAGTGCAG,8920 fluorescence intensity (a.u.)
4,GAGGTTAGCTCGCCTCTGATTGGGTTGGTTGGGTGGTCGGCGGAGTCACCTAGTGCAG,10100 fluorescence intensity (a.u.)
5,AACGGTACCATCACCATCATTTATCATGGGCACAACTTGCCGGAGTCACCTAGTGCAG,8810 fluorescence intensity (a.u.)
6,AAACAGGTCACTACTATCCTCCATATATATATATTTTAGACGGAGTCACCTAGTGCAG,9110 fluorescence intensity (a.u.)
7,AGTGGGTGGTGGTGGTGGTGGTGGTGCGAGGCCGTCGCTGCGGAGTCACCTAGTGCAG,20500 fluorescence intensity (a.u.)
8,TTGTCATCCTCGCCACCTCATTCTTTCTTTCTTTCATCTCCGGAGTCACCTAGTGCAG,12900 fluorescence intensity (a.u.)
9,CCCAGTTTTATTTCTGCAGTTCATTTTATGAGAGCATTCTCGGAGTCACCTAGTGCAG,8120 fluorescence intensity (a.u.)
10,GGGTCTAACTCTAAGAGTATTGGGTACCCCTTATCGTTAACGGAGTCACCTAGTGCAG,8360 fluorescence intensity (a.u.)
11,CCCTTTCACATGTCACCTCTGACCCACAAACAAACCCTTTCGGAGTCACCTAGTGCAG,8210 fluorescence intensity (a.u.)
12,AACCACCTGAATTTCGTCGAATTTTACCAATTCTGCTGAACGGAGTCACCTAGTGCAG,9120 fluorescence intensity (a.u.)
13,GCGCTTCGATTTGGTTTGGTTTGATTCGGTTTGCGAGATGCGGAGTCACCTAGTGCAG,8780 fluorescence intensity (a.u.)
14,ACACCATGTTTCCACATTGCATTTCCTTCTGTTTTTTCTTCGGAGTCACCTAGTGCAG,17600 fluorescence intensity (a.u.)
15,TGATACTTGGCAGGCGTCGTCTCCAAATACCTGACCACTTCGGAGTCACCTAGTGCAG,8290 fluorescence intensity (a.u.)
16,TTCACACACGAGTAATTGCAGCCTTGCTTTCTCGAAAAAACGGAGTCACCTAGTGCAG,17100 fluorescence intensity (a.u.)
17,ATTTCTTTCCATCCATAATTACTAGGCTGCATTGCCTCTTCGGAGTCACCTAGTGCAG,8720 fluorescence intensity (a.u.)
18,TTACTACTTCACCGTCTCTTTTTCTTCCTCAGCGCACAAACGGAGTCACCTAGTGCAG,9610 fluorescence intensity (a.u.)
19,TATAGGTATTCACTACCTTATCATTTATTCATACCTTGTTCGGAGTCACCTAGTGCAG,8060 fluorescence intensity (a.u.)
20,CTAAATTAATGGTCGCTTTGACTTTTTTTATGTAATGTTTCGGAGTCACCTAGTGCAG,14700 fluorescence intensity (a.u.)
21,ACCTACTCACAATCACAGAATCACATCATAACATTATTGTCGGAGTCACCTAGTGCAG,9160 fluorescence intensity (a.u.)

row,Sequence,binding signal
1,GGGGAGGGAAGGGATGGATCGGATGCGGGTTCGGGCGGTTCGGAGTCACCTAGTGCAG,8910 fluorescence intensity (a.u.)
2,TTTCATGCGTTCCAAGTTGTCATTACTCCTTTGTACTCTCCGGAGTCACCTAGTGCAG,10700 fluorescence intensity (a.u.)
3,GCAACCAACATCCCGGCGGCGAGCTCGTACGTACCAAATCCGGAGTCACCTAGTGCAG,10800 fluorescence intensity (a.u.)
4,ATGCTTGCCTTCTTCTTATTCTCCTTCCCTATGGTCTTCTCGGAGTCACCTAGTGCAG,8770 fluorescence intensity (a.u.)
5,CGTCTCGTTTCTCATCTCAAAATTTCGCGCCTCGTCGCCGCGGAGTCACCTAGTGCAG,8640 fluorescence intensity (a.u.)
6,CACGTCACCTGCATATGCCCTTCTTCCTCGCCGGCCACACCGGAGTCACCTAGTGCAG,11000 fluorescence intensity (a.u.)
7,TCTCCTCCATCATCGCAGCCAACTCCAACATCCTGAGCTCCGGAGTCACCTAGTGCAG,9510 fluorescence intensity (a.u.)
8,CCGTTTCCTTTGCTGGTTGTGTTTTGTGCTTGCATTCATGCGGAGTCACCTAGTGCAG,12400 fluorescence intensity (a.u.)
9,GCCTCCATCCACCTCGCCCATCCCTACACTCTACTACTCCCGGAGTCACCTAGTGCAG,8670 fluorescence intensity (a.u.)
10,GTTTTTCCTCTCTGCTTGTAACGCGTGATGTAAAATTTTCCGGAGTCACCTAGTGCAG,11000 fluorescence intensity (a.u.)
11,AAGGACCCAGCTGTTCGCCACGTGTGCGTGTTGACTTCCACGGAGTCACCTAGTGCAG,9780 fluorescence intensity (a.u.)
12,TTTGGGTGGTGGCAGTTGACAGAAGAGAGTGAGCACACAGCGGAGTCACCTAGTGCAG,8270 fluorescence intensity (a.u.)
13,TCACATCTCATTTTATGTTGGTTTTTTATGGGACGGGAGGCGGAGTCACCTAGTGCAG,10200 fluorescence intensity (a.u.)
14,CACACACACTCCACTACTCCACTGCACTGCAGTCTCTCTCCGGAGTCACCTAGTGCAG,10100 fluorescence intensity (a.u.)
15,CTCGTTTGATCTCTCAGTTGGGAGCATTATTTCTGCGCATCGGAGTCACCTAGTGCAG,10800 fluorescence intensity (a.u.)
16,TGAAGCATGTGGTGGGCATTTTCGTCTTTCTCGAATTCATCGGAGTCACCTAGTGCAG,9980 fluorescence intensity (a.u.)
17,CGTTGTCGCCACCACCACCGCCGCCGTCGCCACAACTCCGCGGAGTCACCTAGTGCAG,20500 fluorescence intensity (a.u.)
18,CCCACCTCGCTGTCGTTTCTTCCTCTGGCTGGTCGCGTTGCGGAGTCACCTAGTGCAG,12700 fluorescence intensity (a.u.)
19,GATGGCTTCGATTTGCTGTGTTACTTCTTTTTTCTAGTTTCGGAGTCACCTAGTGCAG,16900 fluorescence intensity (a.u.)
20,GCCCCAACCTCGTCGCTACCCGCGAGCCTCGGCTTATCGACGGAGTCACCTAGTGCAG,65100 fluorescence intensity (a.u.)
21,ACCCGCCGTCGCTCTCCAACGCGCTCGTCGCGGCGTTCAACGGAGTCACCTAGTGCAG,8970 fluorescence intensity (a.u.)

row,Sequence,binding signal
1,CCGTTTCAAAATATTTGACACCGTTGACTTTTTAGTACGTCGGAGTCACCTAGTGCAG,26800 fluorescence intensity (a.u.)
2,GGCGTTGGTCACCTCCCGTGAGTCGTCCTCTATTCCTCTTCGGAGTCACCTAGTGCAG,11100 fluorescence intensity (a.u.)
3,TATGATATGTGTGCCTCAGTTGTTGTGCTTGCTGATGTGTCGGAGTCACCTAGTGCAG,9730 fluorescence intensity (a.u.)
4,ATCTTCTATTCACGGCTTGCCATCTGTGCACTGTAATTTTCGGAGTCACCTAGTGCAG,9850 fluorescence intensity (a.u.)
5,ATAGATGACGCCGTTAACTTTTTCTCACATGTTTAACCATCGGAGTCACCTAGTGCAG,10200 fluorescence intensity (a.u.)
6,ACTCACGCTTTAACACCAGGAATCTTATCTCTATCTCATCCGGAGTCACCTAGTGCAG,8460 fluorescence intensity (a.u.)
7,TGTGGTGGCGAGCGGCACGGAGGCGGGGCGGTGGAGGGAGCGGAGTCACCTAGTGCAG,9670 fluorescence intensity (a.u.)
8,CGAGGGTTTGGGAGTCGGGGAATTCGGGGTTTGGGGCCGCCGGAGTCACCTAGTGCAG,26700 fluorescence intensity (a.u.)
9,CACATATTGATCTATTCTACTAAATTTTTTTTATGACTTTCGGAGTCACCTAGTGCAG,8630 fluorescence intensity (a.u.)
10,GCTACTGGTGCCGGCCGCCGTCCTCCTGCTTCCGCCGCCGCGGAGTCACCTAGTGCAG,9560 fluorescence intensity (a.u.)
11,CTCCTCTCGCCGCCGCCGCCACCGCCACCGCCGCCGCTCCCGGAGTCACCTAGTGCAG,10100 fluorescence intensity (a.u.)
12,CACCTTTTTTTAATTTTTTGGTTTCCAATTTTTATTTTTTCGGAGTCACCTAGTGCAG,10900 fluorescence intensity (a.u.)
13,TTCCTCCGTTTTCTCCGTTCGTCTTCCTCCGCTTCCGAAGCGGAGTCACCTAGTGCAG,18000 fluorescence intensity (a.u.)
14,GGTTGGGGCGTGGGCGGCTGGGCGCGTGGGTTGCCCGCGACGGAGTCACCTAGTGCAG,15600 fluorescence intensity (a.u.)
15,TTATAACATCTCTAGCTTCCTTTTCTAACCGTTTAACTTTCGGAGTCACCTAGTGCAG,8410 fluorescence intensity (a.u.)
16,GATTTGGGGATTTGGGGTTTGATTTAGGATGTGCATGCCACGGAGTCACCTAGTGCAG,21400 fluorescence intensity (a.u.)
17,GTGGAGTTGCTTTCTCCTCCTCCTTGTTTGGGTTGGGTGCCGGAGTCACCTAGTGCAG,11900 fluorescence intensity (a.u.)
18,AACTCACTCTCGCGTTCGCGTCGTCTCCGGCCTTTTCTTGCGGAGTCACCTAGTGCAG,8870 fluorescence intensity (a.u.)
19,GGGGACGCAGGAGGAGGTGGGTGGGTCGAGCTCGCTTGCGCGGAGTCACCTAGTGCAG,15400 fluorescence intensity (a.u.)
20,AGAAAGCCCATTTTGCCCTTTGTGCTTCAGAACATCGAGCCGGAGTCACCTAGTGCAG,8020 fluorescence intensity (a.u.)
21,GTTGGGTGGGTTTCCCGTCTCCTTCCGATTGCTGAGTAGCCGGAGTCACCTAGTGCAG,19100 fluorescence intensity (a.u.)

row,Sequence,binding signal
1,AATAGCCTCGTCCCTGTAAACTCCCAATCCCTTTTTAAAACGGAGTCACCTAGTGCAG,8420 fluorescence intensity (a.u.)
2,TAGTTGTCAGGTCGCTCCGCTTCATTCTGCTGTGCATTTTCGGAGTCACCTAGTGCAG,10100 fluorescence intensity (a.u.)
3,GTGGGGCCCACCTGTCGGGGCGGTTGATGGGCTCTTCTAGCGGAGTCACCTAGTGCAG,8370 fluorescence intensity (a.u.)
4,CGCCTGCCTGCCGCCACCGCCACTCCACTTTGCTTCACCGCGGAGTCACCTAGTGCAG,9570 fluorescence intensity (a.u.)
5,AGAGCGGGTGGGAGGCGAAGTAGACAGGGGCGGGGCGCATCGGAGTCACCTAGTGCAG,15700 fluorescence intensity (a.u.)
6,TGTTGATTTTTTAAAATATGTTTGACCGTTCGTCTTATTCCGGAGTCACCTAGTGCAG,10700 fluorescence intensity (a.u.)
7,CCTTAACACTTAATCCATGTGATGCATCTGTCATGCAACTCGGAGTCACCTAGTGCAG,8250 fluorescence intensity (a.u.)
8,CGCTCATCTATTTCTTTGTAGTACAACGCAGGCGCTCACACGGAGTCACCTAGTGCAG,8090 fluorescence intensity (a.u.)
9,GCTGTGGCGGAGGTGGGGAGGTGGAGGTGGAGGGGAGATGCGGAGTCACCTAGTGCAG,24600 fluorescence intensity (a.u.)
10,ACAGCCTATATACACTACTCACTCCGTCTCAGAATATAAGCGGAGTCACCTAGTGCAG,8900 fluorescence intensity (a.u.)
11,TCTACAAACTTGGTCAAACTTAAAACAGTTTGACTTTGACCGGAGTCACCTAGTGCAG,14600 fluorescence intensity (a.u.)
12,TGGTTTGGTTTGGTTCTTTGTTGTTGCTGCCGCTGCCGCGCGGAGTCACCTAGTGCAG,31400 fluorescence intensity (a.u.)
13,CCGCCCTTAGACAGGCCCCGCCTCCGCCTCCGCGCCCACCCGGAGTCACCTAGTGCAG,27800 fluorescence intensity (a.u.)
14,ACTCACTTCAAAATTTTCACATCCTCTCTCATCATTTTTTCGGAGTCACCTAGTGCAG,11100 fluorescence intensity (a.u.)
15,GGGGATTTTTGTACGCTCACGGCATTTTTTTTGTCAGCGACGGAGTCACCTAGTGCAG,17500 fluorescence intensity (a.u.)
16,GCTACATCAGCGGCGGAGGTGGAGGTGGAGGGGTAAGGTGCGGAGTCACCTAGTGCAG,11600 fluorescence intensity (a.u.)
17,TAATGTATGACGCCGTTGACTTTTTAACTAACGTTTGACCCGGAGTCACCTAGTGCAG,28700 fluorescence intensity (a.u.)
18,CCCACCATTTTATATTATAAGCTGTTTGACTTTTTCTTAACGGAGTCACCTAGTGCAG,13100 fluorescence intensity (a.u.)
19,TCCCTCCCGTCTCGTCTCCGCTCATTGCGCCATCTCGCGCCGGAGTCACCTAGTGCAG,8660 fluorescence intensity (a.u.)
20,GGGTGCTGGGGCTTTGGCTGCCTTGACTTGGATTGCCTTCCGGAGTCACCTAGTGCAG,8640 fluorescence intensity (a.u.)
21,TTCCAGTTAGCAACGCATTGAGCCATTTTTACATATTCTGCGGAGTCACCTAGTGCAG,57100 fluorescence intensity (a.u.)

# — PMC7819943, “Rice protein-binding microarrays: a tool to detect cis-acting elements near promoter regions in rice”
